Sampled rows, rich in hits. Any-hit rate of the full collection: about 3.4%.
Wnt bcat act = activates Wnt/beta-catenin signaling in a reporter cell assay | activator, plate reader | activation, % at 9.35 µM | actives 1.2% (n = 300,000) | AID 743398; in the data active means activation above about 30%, passing the limit was not always enough; inconclusive means no clear call, values can overlap the other calls
Env fusion inh = HIV envelope-mediated fusion inhibition; HeLa-JRFL Env/CEM21 cell fusion, luciferase; inhibition, % at 12.3 µM; actives 1.1% (n = 360,000); AID 651610;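 active means mean replicate inhibition score of at least 50 and every replicate individually at or above 50; inconclusive means only one of the two criteria met; inactive means mean below 50 and not all replicates reaching 50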
miR122 inh = inhibitors of miR-122 in Huh7 cells | Huh7 miR-122 Renilla luciferase sensor, 48 h; neutral wells = 0, positive control = 100 | activation (reporter increase), % at 12.5 µM | actives 0.3% (n = 340,000) | AID 602342;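 active means mean replicate activation score at least 90 and every replicate individually at or above 90; inconclusive means only one of the two criteria met; inactive means neither criterion met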;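 further: higher luciferase means less miR-122 activity so hits act as miR-122 inhibitors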
esBAF inh = blocks esBAF chromatin remodeling in mouse ES cells | Bmi1-luciferase knock-in reporter, 24 h; 100% = twice the neutral-well signal | reporter increase, % at 12.5 µM | actives 2% (n = 350,000) | AID 602393; in the data active means activation above about 40%; inconclusive means no clear call, values can overlap the other calls;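 further: a rise in the Bmi1 reporter signal indicates esBAF inhibition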
MITF act = activators of MITF-driven TRPM1 promoter activity in SK-MEL-5 cells | SK-MEL-5 TRPM1-promoter luciferase, 24 h; % of positive control, neutral wells = 0 | activation, % at 12.5 µM | actives 0.75% (n = 300,000);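 active means mean activation of at least 80% with every replicate also reaching 80%; inconclusive means mean reaches 80% but some replicate falls short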
Numbers stand for hits; - = inactive; ? = inconclusive; . = not tested or not shown; + = active, no number; ! = a repeat was not active; [ ] = remark or other dose.

SMILES | Wnt bcat act | Env fusion inh | miR122 inh | esBAF inh | MITF act
C=CCC1(CC=C)CCCN1C(=O)C1CCC(=O)N(CCc2ccccc2)C1 (stereo unspecified) | - | - | - | - | 103.1
Cc1nnc(SC(=O)N2c3ccccc3Sc3ccccc32)s1 | - | 69 | - | - | -
COc1cccc(C(=O)Nc2ccc3c(c2)C(=O)N(C)C[C@@H](OC)[C@@H](C)CN(C(=O)C2CCCC2)[C@H](C)CO3)c1 | . | . | - | - | .
COc1ccc(Nc2cc(C)nc(NCc3ccccc3)n2)cc1 | - | 71.0 | - | . | .
COc1ccc(C(=O)NNC(=O)c2ccccn2)cc1 | - | 62.0 | . | . | -
CC(C)(C)c1ccc(C(=O)Nc2ccc(CC(=O)O)cc2)o1 | . | 85 | . | - | -
O=C(O)CCC(=O)Nc1ccccc1C(=O)Nc1ccccc1 | . | - | 114.6 | - | -
C[C@@H]1CCCCO[C@H](CN(C)S(=O)(=O)c2cccs2)[C@@H](C)CN([C@H](C)CO)C(=O)c2cc(NS(=O)(=O)c3ccccc3)ccc2O1 | . | - | - | - | .
C[C@H]1CN([C@@H](C)CO)C(=O)Cc2cc(NC(=O)CCN3CCOCC3)ccc2O[C@H]1CN(C)S(=O)(=O)c1cccs1 | . | - | - | - | .
COc1cc(/C=N/NC(=O)CNC(=O)c2ccccc2)ccc1OC(=O)c1cccs1 | 33 | - | - | - | -
COC(=O)c1ccc(N2CCN(c3ccccc3)CC2)nc1 | - | - | . | 49.5 | 100.4
COC(=O)[C@H](CCSC)NC(=O)c1cccnc1SC | 36.0 | - | . | . | .
CC(=NNc1ccc2ccccc2n1)c1ccccc1O | - | - | . | . | -
CN1C2CCC1/C(=C\c1ccc(F)cc1)C(=O)/C2=C/c1ccc(F)cc1 | - | - | . | . | -
Cc1ccccc1-c1ccc([C@H]2[C@@H](CO)N3CCCCN(Cc4cccnc4)C[C@H]23)cc1 | . | . | - | - | .
C[C@H](CO)N1C[C@H](C)[C@@H](CN(C)S(=O)(=O)c2ccc(F)cc2)Oc2cc(C3=CCCCC3)ccc2S1(=O)=O | . | - | - | - | .
O=C(Oc1ccc2c(c1)OCO2)c1cc2c(s1)CCC2 | - | 75 | - | - | -
C/C=C/c1ccc2c(c1)O[C@H](CN(C)CC1CC1)[C@H](C)CN([C@@H](C)CO)S2(=O)=O | . | - | - | - | .
C[C@H](CO)N1C[C@H](C)[C@@H](CN(C)Cc2ccc(Cl)c(Cl)c2)Oc2c(NS(=O)(=O)c3ccccc3)cccc2C1=O | . | - | 105.6![16.7 µM] | - | .
Cc1ccc(C(=O)/C=C/Nc2cccc([N+](=O)[O-])c2)o1 | . | - | - | . | 84.9
Fc1ccccc1/C=N/Nc1ccc(Cl)nn1 | - | - | - | 55 | -
Cc1ccc(NC(=O)c2cccnc2)cc1C | - | - | - | 49 | .
COc1ccc(C(=O)Nc2nc3ccccc3s2)cc1OC | - | - | - | 78 | -
Cc1c(C(=O)Nc2ccc(Nc3ccccc3)cc2)cccc1[N+](=O)[O-] | - | - | - | - | -
Cc1cc(S(=O)(=O)NCCN2CCOCC2)c(C)s1 | . | - | - | - | .
SMILES | Wnt bcat act | Env fusion inh | miR122 inh | esBAF inh | MITF act
C[C@@H]1CN([C@H](C)CO)S(=O)(=O)c2ccc(C#CC3CC3)cc2O[C@@H]1CN(C)C(=O)c1cccnc1 | . | - | - | - | .
O=C(Nc1ccon1)c1sc2cc(Cl)ccc2c1Cl | - | - | . | 47 | -
CCCc1cc2c(=O)c(-c3ccc4c(c3)OCCO4)coc2cc1OC(=O)c1ccco1 | . | . | - | 81 | 84
CCSc1nnc(-c2c[nH]c3ccccc23)o1 | . | . | - | 49.3 | -
O=C(Nc1ccccc1)N1CCCCN2[C@H](C1)[C@@H](c1ccc(C#Cc3cccnc3)cc1)[C@@H]2CO | . | . | - | . | .
CS(=O)(=O)N(CC(O)CON=C1c2ccccc2-c2ccccc21)c1ccc(F)cc1 (stereo unspecified) | . | . | - | - | -
Fc1ccc(/C=N/NC2=Nc3cccc4cccc2c34)cc1 | 58 | - | - | . | -
CCc1ccc(OCC(=O)NC2CCCCC2)c(Br)c1 | - | . | . | ? | 101
C/C(=N\NC(=O)c1cccs1)c1c(O)cc(C)oc1=O | - | - | . | 63 | -
COCC(=O)Nc1ccc2c(c1)OC[C@H](C)N(Cc1ccccc1)C[C@@H](C)[C@@H](OC)CN(C)C2=O | . | . | - | - | .
CC(C)(C)NC(=O)C(c1cccs1)N(Cc1ccco1)C(=O)c1csnn1 (stereo unspecified) | - | - | . | - | -
O=C(c1cc(-c2cccc(O)c2)on1)N1CCOCC1 | 45 | - | . | - | .
CCc1nnc2c3cnn(-c4ccccc4)c3ncn12 | ? | - | - | 64 | 99
O=[N+]([O-])c1cccc(-c2ccc(SCc3ccccn3)nn2)c1 | - | - | - | 42 | -
C[C@H](CO)N1C[C@H](C)[C@H](CN(C)Cc2ccc(C(=O)Nc3ccccc3N)cc2)Oc2ccc(NS(=O)(=O)c3ccccc3)cc2CC1=O | . | - | 145[16.7 µM] | - | .
Cc1cc(S(=O)(=O)Nc2ccc3cn[nH]c3c2)c(C)cc1Cl | - | - | 144 | - | -
CCOc1cnc(-c2ccc(OC)cc2)o1 | . | . | - | . | 92
O=C(C[C@H]1CC[C@H]2[C@@H](COC[C@@H](O)CN2Cc2ccc(F)cc2)O1)NCCc1ccccc1 | . | . | - | - | .
CC[C@]12c3[nH]c4ccc(OC)cc4c3CCN1C(=O)C(CC(=O)NCCCN(C)C)C[C@@H]2C(=O)N1CCN(C(=O)C2CC2)CC1 (stereo partly specified) | - | - | . | - | -
Cc1noc(C)c1NC(=O)Nc1ccc2c(c1)C(=O)N([C@@H](C)CO)C[C@@H](C)[C@@H](CN(C)C(=O)CCCN(C)C)OCCCC[C@H](C)O2 | . | - | - | - | .
O=C(O)Cn1cnc2ccccc2c1=O | . | . | - | - | -
Cc1ccc(-c2cnc3c(c2)C(=O)N([C@H](C)CO)C[C@@H](C)[C@@H](CN(C)CC2CCCC2)O3)cc1 | . | - | - | - | .
C[C@@H]1CN([C@@H](C)CO)C(=O)c2cccc(NC(=O)NC3CCCCC3)c2O[C@@H]1CN(C)Cc1ccc2c(c1)OCO2 | . | - | - | - | .
CSc1ncccc1C(=O)OCC(=O)Nc1ccc(C)c(S(=O)(=O)N2CCOCC2)c1 | - | 76 | - | - | -
CC1(C)CN=c2s/c(=C\c3ccc(Cl)cc3)c(=O)n2C1 | - | - | - | - | 117
SMILES | Wnt bcat act | Env fusion inh | miR122 inh | esBAF inh | MITF act
COC(=O)[C@]1(C)N[C@H](CN(C)S(=O)(=O)c2ccc(OC(F)(F)F)cc2)[C@@H]2C(=O)N(Cc3ccccc3)C(=O)[C@@H]21 | - | 82 | . | - | -
CCCN(CC1CCCO1)C(=O)c1cc(COc2cccc(OC)c2)on1 (stereo unspecified) | - | - | - | . | -
Cc1nnc(NC(=O)c2ccc3ccccc3n2)s1 | - | - | - | 43 | -
Cc1ccc(S(=O)(=O)NCC[C@@H]2CC[C@@H](NC(=O)c3cccnc3)[C@H](CO)O2)cc1 | . | - | . | - | .
CCN1[C@H](C(=O)NCCc2cn(C)cn2)[C@@H](CO)[C@@H]2Cn3c(ccc(-c4cccnc4)c3=O)[C@@H]21 | . | . | - | - | .
N#CC1=C(N)NC(SCC(=O)Nc2ccccc2)=C(C#N)C12CCCCC2 | - | 113.1 | - | - | -
O=C(OCC(=O)N1CCCCCC1)c1cccs1 | . | . | - | 45 | -
CN(C)c1ccc(NC(=O)CSc2nc3ccccc3c(=O)n2C2CCCCC2)cc1 | - | - | - | - | .
CCCN1C[C@@H](C)[C@@H](OC)CN(C)C(=O)c2ccc(NC(=O)Nc3ccccc3F)cc2OC[C@H]1C | . | . | . | - | .

Compound activity deposited in PubChem by Broad Institute.
